{"source": "PubChem BioAssay AID651735", "about": "(Southern Research Specialized Biocontainment Screening …, 2012)", "note": "Values without a mark were called inactive. The rule behind the calls is not given here."}
{"experiment": "Vero 76 cell cytotoxicity, cytotoxicity control for VEEV inhibitor project, set 8 (AID 651735)", "settings": "Vero 76 cells viability; series mostly up to 50 µM; viability: at the top concentration", "units": {"viability": "%"}}
{"smiles": "CN1CCN(C)C(=Nc2ccc([N+](=O)[O-])cc2C(=O)Nc2ccccc2)C1", "viability": 88.6}
{"smiles": "O=c1c2cc(F)c(F)cc2nc(CN2CCNCC2)n1-c1ccccc1", "viability": 99.6}
{"smiles": "COc1ccc(NC(=O)c2cc([N+](=O)[O-])ccc2N=C2CN(C)CCN2C)cc1", "viability": 101}
{"smiles": "O=c1c2cc([N+](=O)[O-])ccc2nc(CN2CCCNCC2)n1-c1ccccc1", "viability": 90.8}
{"smiles": "CCN1CCN(Cc2nc3ccc([N+](=O)[O-])cc3c(=O)n2-c2ccccc2F)CC1", "viability": 87.5}
{"smiles": "CN1CCN(C)C(=Nc2ccc(C#N)cc2C(=O)Nc2ccccc2)C1", "viability": 91.2}
{"smiles": "O=c1c2cc([N+](=O)[O-])ccc2nc(CN2CCCNC2)n1-c1ccccc1", "viability": 91.1}
{"smiles": "CN1CCN(C)C(=Nc2ccc([N+](=O)[O-])cc2C(=O)Nc2ccccc2F)C1", "viability": 94.6}
{"smiles": "COc1ccc(CNc2nc(=O)c3cccnc3s2)cc1", "viability": 96.2}
{"smiles": "CCN1CCN(Cc2nc3ccc(-c4ccccn4)cc3c(=O)n2-c2ccccc2)CC1", "viability": 89.5}
{"smiles": "CCN1CCN(C2c3ncccc3C(=O)N2c2ccccc2)CC1", "note": "(stereo not drawn)", "viability": 95.4}
{"smiles": "COc1ccc(Nc2nc(=O)c3cccnc3s2)cc1", "viability": 94.6}
{"smiles": "CN(c1ccc(OCc2ccccc2)cc1)c1nc(=O)c2cccnc2s1", "viability": 83.4}
